The source of these data is the supplement of paper PMC7866885, “A novel bicyclic 2,4-diaminopyrimidine inhibitor of Streptococcus suis dihydrofolate reductase” (PeerJ, 2021).

Structures are written as SMILES. ± gives the standard deviation.

The test system of one experiment is Streptococcus suis HE06. In words: percent growth relative to DMSO control; higher = less growth inhibition. Particulars: 10 µM; incubation time 18 h. As to the method: (§1)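 CLSI broth microdilution: 5x10^4 CFU of Streptococcus suis (strain P1/7 or HE06) incubated with 10 µM Pathogen Box compound in cation-adjusted Mueller Hinton broth, 37 °C, 5% CO2, 18 h. Growth read as OD600 and expressed as percent of the DMSO-treated control (100%); mean ± SD of three independent experiments.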
Regarding `CCOC(=O)c1noc(N)c1-c1ccccc1`, the percent growth turned out to be 107 ± 2.4%.

In the case of `CCOc1ccc2cc(-c3nn(C(C)(C)C)c(N)c3C(N)=O)cnc2c1`, the percent growth was 77.6 ± 17%.

Take `Clc1ccc(CN2CCN(C3=NCCN3)CC2)cc1Cl`: the percent growth worked out at 89 ± 2.1%.

In the case of `O=C(NCc1cc(Cl)cc(Cl)c1)c1c(C(F)(F)F)nc2ccccn12`, the percent growth amounted to 84.6 ± 3.8%.

For `N=C(N)c1ccc(OCCCCCOc2ccc(C(=N)N)cc2)cc1`, the percent growth came to 146 ± 200%.

As to `O=C([C@@H](c1ccc(Cl)cc1)c1cccnc1)N1CCN(c2ccc(C(F)(F)F)cc2)CC1`, the percent growth stood at 89 ± 10%.

For the molecule `c1ccc(Oc2ccc(-c3cc(N4CCNCC4)[nH]n3)cc2)cc1`, the percent growth was 106 ± 35%.

`CC(C)(C(=O)Nc1ccc(F)cc1)n1cc(-c2ccccc2F)cn1`: the percent growth stood at 106 ± 22%.

With `COC(=O)c1ccc(F)cc1NS(=O)(=O)c1cccc(-c2cnn(Cc3ccccc3)c2)c1`, the percent growth is 99.6 ± 8.2%.

As for `Nc1nc2ccc(-c3cncc(Oc4ccc(F)cc4)c3)cc2[nH]1`, the percent growth amounted to 91.8 ± 11%.

For `Nc1ncc(Br)cc1-c1nc2cc(Cl)cnc2[nH]1`, the percent growth was 92.2 ± 8.1%.

Regarding `O=C(NCc1ccco1)N1CCN(Cc2ccc(Cl)s2)CC1`, the percent growth is 97.2 ± 4.8%.

On to `Cc1cnc(CCNC(=O)c2cc(-c3ccc(Cl)cc3)cs2)[nH]1`, for which the percent growth is 80.7 ± 6.9%.

For `CCCn1nnc(NC(=O)COc2ccc(C3CCCCC3)cc2)n1`, the percent growth worked out at 115.2 ± 1%.

As for `CN1CCC(c2cc(-c3ccncc3)c(-c3ccc(F)cc3)[nH]2)CC1`, the percent growth was 101 ± 13%.

As to `CC1CS(=O)(=O)CCN1/N=C/c1ccc([N+](=O)[O-])o1` (stereo unspecified), the percent growth stood at 85.9 ± 6.6%.

For the molecule `COc1ccc(S(=O)(=O)Nc2ccc(CN3CCN(C(=O)c4cccc(C#N)c4)CC3)cc2)cc1`, the percent growth was 103 ± 16%.

In the case of `Cn1ncc2c(N3CCOCC3)nc(NCCc3c[nH]c4ccccc34)nc21`, the percent growth is 76.5 ± 10%.

Consider `COC(=O)C1=C(C)NC(C)=C(C(=O)OC(C)C)C1c1cccc2nonc12` (stereo unspecified), for which the percent growth turned out to be 73.1 ± 15%.

For `Cc1ccc(NC(=O)CC2COc3ccccc3O2)cc1Cl` (stereo unspecified), the percent growth was 96.4 ± 1.4%.

As for `CN(C(=O)c1cc2c(-c3cncnc3)cccc2[nH]1)c1ccccc1`, the percent growth stood at 102 ± 29%.

Consider `OCCc1ccc(Nc2nccc(-c3nnc4ccccn34)n2)cc1`, for which the percent growth is 92.9 ± 6.6%.

With `CC(C)C(Oc1cccc2ccccc12)C(=O)O` (stereo unspecified), the percent growth was 87 ± 4.3%.

As for `CC(C)=CCC/C(C)=C\CNCCNC1C2CC3CC(C2)CC1C3` (stereo unspecified), the percent growth turned out to be 0.0687 ± 0.12%.

As to `OCc1ccc(-c2cncc(Nc3cccc(Cl)c3)c2)cc1`, the percent growth stood at 88 ± 13%.

Take `CN1CCCN(C(c2ccccc2)c2ccc(Cl)cc2)CC1` (stereo unspecified): the percent growth was 91.9 ± 4.1%.

Consider `c1ccc(-c2cc(N3CCCCC3)c3ccccc3n2)nc1`, for which the percent growth turned out to be 0.646 ± 1.1%.

In the case of `O=C(CCC1CCCCC1)Nc1cccc(-c2nnc(-c3ccco3)o2)c1`, the percent growth was determined as 93.8 ± 3.7%.

As for `COc1cncc(-c2cncc(N3CCN(c4ccncc4)CC3)n2)c1`, the percent growth was 87.2 ± 26%.

With `CC1=Nc2ccc(Cl)cc2C(c2ccccc2)N1CCNC(=O)CN(C)C` (stereo unspecified), the percent growth turned out to be 84.8 ± 4.2%.

On to `c1ccc(-c2[nH]c3ccccc3c2C(c2ccccn2)N2CCCC2)cc1` (stereo unspecified), for which the percent growth came out at 88.5 ± 4.3%.

Regarding `O=C(Cn1ccnc1[N+](=O)[O-])NCc1ccccc1`, the percent growth came out at 79.1 ± 10%.

Take `Cc1nn(C(=O)Nc2cccc(C(F)(F)F)c2)c(C)c1Sc1ncccn1`: the percent growth was 25.4 ± 40%.

On to `FC(F)(F)c1ccc(N(c2cccnc2)C2CCN(c3ccc(C(F)(F)F)cn3)CC2)cc1`, for which the percent growth worked out at 67.9 ± 13%.

`Nc1ncc(-c2ccc(C(F)(F)F)nc2)cc1-c1ccc(C(F)(F)F)nc1`: the percent growth is 98.8 ± 13%.

As for `CC(C)(C)c1cc(C(=O)N2CCN(c3nccnc3C#N)CC2)n(Cc2ccccc2)n1`, the percent growth was determined as 93.1 ± 32%.

On to `NCC(c1cccs1)S(=O)(=O)c1ccccc1` (stereo unspecified), for which the percent growth turned out to be 111 ± 30%.

Take `CCOc1ccccc1NC(C)C(=O)Nc1cc(C(F)(F)F)ccc1N1CCOCC1` (stereo unspecified): the percent growth is 115 ± 20%.

For the next experiment, the system named is Streptococcus suis P1/7. Described as above. Particulars: 10 µM; incubation time 18 h. As to the method:
as §1
Take `CCOC(=O)c1noc(N)c1-c1ccccc1`: the percent growth was 113 ± 32%.

As to `CCOc1ccc2cc(-c3nn(C(C)(C)C)c(N)c3C(N)=O)cnc2c1`, the percent growth is 83.1 ± 23%.

`Clc1ccc(CN2CCN(C3=NCCN3)CC2)cc1Cl`: the percent growth was 72.2 ± 28%.

In the case of `O=C(NCc1cc(Cl)cc(Cl)c1)c1c(C(F)(F)F)nc2ccccn12`, the percent growth turned out to be 60.6 ± 20%.

On to `N=C(N)c1ccc(OCCCCCOc2ccc(C(=N)N)cc2)cc1`, for which the percent growth amounted to 37.1 ± 32%.

Consider `O=C([C@@H](c1ccc(Cl)cc1)c1cccnc1)N1CCN(c2ccc(C(F)(F)F)cc2)CC1`, for which the percent growth turned out to be 75.6 ± 12%.

Consider `c1ccc(Oc2ccc(-c3cc(N4CCNCC4)[nH]n3)cc2)cc1`, for which the percent growth amounted to 67.6 ± 28%.

For `CC(C)(C(=O)Nc1ccc(F)cc1)n1cc(-c2ccccc2F)cn1`, the percent growth amounted to 84.1 ± 6.1%.

For `COC(=O)c1ccc(F)cc1NS(=O)(=O)c1cccc(-c2cnn(Cc3ccccc3)c2)c1`, the percent growth was determined as 127 ± 52%.

In the case of `Nc1nc2ccc(-c3cncc(Oc4ccc(F)cc4)c3)cc2[nH]1`, the percent growth is 111 ± 67%.

As for `Nc1ncc(Br)cc1-c1nc2cc(Cl)cnc2[nH]1`, the percent growth is 100 ± 9.8%.

In the case of `O=C(NCc1ccco1)N1CCN(Cc2ccc(Cl)s2)CC1`, the percent growth was found to be 91.1 ± 21%.

Take `Cc1cnc(CCNC(=O)c2cc(-c3ccc(Cl)cc3)cs2)[nH]1`: the percent growth stood at 77.5 ± 18%.

For `CCCn1nnc(NC(=O)COc2ccc(C3CCCCC3)cc2)n1`, the percent growth was 85.9 ± 12%.

For the molecule `CN1CCC(c2cc(-c3ccncc3)c(-c3ccc(F)cc3)[nH]2)CC1`, the percent growth came to 165 ± 140%.

As to `CC1CS(=O)(=O)CCN1/N=C/c1ccc([N+](=O)[O-])o1` (stereo unspecified), the percent growth was determined as 85.1 ± 16%.

`COc1ccc(S(=O)(=O)Nc2ccc(CN3CCN(C(=O)c4cccc(C#N)c4)CC3)cc2)cc1`: the percent growth was determined as 118 ± 47%.

With `Cn1ncc2c(N3CCOCC3)nc(NCCc3c[nH]c4ccccc34)nc21`, the percent growth was 78.8 ± 17%.

Turning to `COC(=O)C1=C(C)NC(C)=C(C(=O)OC(C)C)C1c1cccc2nonc12` (stereo unspecified), the percent growth was found to be 73.6 ± 34%.

Regarding `Cc1ccc(NC(=O)CC2COc3ccccc3O2)cc1Cl` (stereo unspecified), the percent growth turned out to be 95.7 ± 33%.

On to `CN(C(=O)c1cc2c(-c3cncnc3)cccc2[nH]1)c1ccccc1`, for which the percent growth was 72.2 ± 27%.

With `OCCc1ccc(Nc2nccc(-c3nnc4ccccn34)n2)cc1`, the percent growth is 88.5 ± 13%.

With `CC(C)C(Oc1cccc2ccccc12)C(=O)O` (stereo unspecified), the percent growth amounted to 64 ± 22%.

On to `CC(C)=CCC/C(C)=C\CNCCNC1C2CC3CC(C2)CC1C3` (stereo unspecified), for which the percent growth is -0.0282 ± 0.049%.

As for `OCc1ccc(-c2cncc(Nc3cccc(Cl)c3)c2)cc1`, the percent growth came out at 69.8 ± 33%.

`CN1CCCN(C(c2ccccc2)c2ccc(Cl)cc2)CC1` (stereo unspecified): the percent growth turned out to be 85.4 ± 14%.

Consider `c1ccc(-c2cc(N3CCCCC3)c3ccccc3n2)nc1`, for which the percent growth came out at 0.354 ± 0.61%.

Regarding `O=C(CCC1CCCCC1)Nc1cccc(-c2nnc(-c3ccco3)o2)c1`, the percent growth worked out at 111 ± 46%.

Regarding `COc1cncc(-c2cncc(N3CCN(c4ccncc4)CC3)n2)c1`, the percent growth was determined as 64.3 ± 15%.

For `CC1=Nc2ccc(Cl)cc2C(c2ccccc2)N1CCNC(=O)CN(C)C` (stereo unspecified), the percent growth turned out to be 84.5 ± 16%.

Regarding `c1ccc(-c2[nH]c3ccccc3c2C(c2ccccn2)N2CCCC2)cc1` (stereo unspecified), the percent growth stood at 108 ± 23%.

Consider `O=C(Cn1ccnc1[N+](=O)[O-])NCc1ccccc1`, for which the percent growth was found to be 114 ± 48%.

Consider `Cc1nn(C(=O)Nc2cccc(C(F)(F)F)c2)c(C)c1Sc1ncccn1`, for which the percent growth was -0.122 ± 0.21%.

As for `FC(F)(F)c1ccc(N(c2cccnc2)C2CCN(c3ccc(C(F)(F)F)cn3)CC2)cc1`, the percent growth was determined as 61.4 ± 12%.

On to `Nc1ncc(-c2ccc(C(F)(F)F)nc2)cc1-c1ccc(C(F)(F)F)nc1`, for which the percent growth is 101 ± 35%.

For `CC(C)(C)c1cc(C(=O)N2CCN(c3nccnc3C#N)CC2)n(Cc2ccccc2)n1`, the percent growth was determined as 91.6 ± 34%.

In the case of `NCC(c1cccs1)S(=O)(=O)c1ccccc1` (stereo unspecified), the percent growth worked out at 90.2 ± 41%.

On to `CCOc1ccccc1NC(C)C(=O)Nc1cc(C(F)(F)F)ccc1N1CCOCC1` (stereo unspecified), for which the percent growth came to 109 ± 31%.
